The values that follow come from PubChem BioAssay (NCATS).

The target of experiment [1] is Cytochrome P450 1A2 (Homo sapiens) (UniProt P05177). As to the kind of experiment: p450-cyp1a2 (AID 410; calls by dose curve; further: potency means the concentration at half of the fitted maximal effect). The method, boiled down:
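20nM CYP1A2, 100uM Luciferin-ME (=Km), 100mM KPO4; cpd 10 min RT; +NADPH regen, 60 min RT; stop/detect 20 min; luminescence. Normalized to furafylline 57 uM = full inhibition.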

Experiment [2] can be described thus: NFAT Signaling Pathway (AID 444; active means well fitted curve in either direction with a large enough effect, not every such curve was filed as active;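 further: carbachol stimulus at about its EC50 of 1 µM final; on the % scale 0 is the no-effect control and ±100 the full control effect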). Conditions: Jurkat NFAT-bla M1, carbachol, beta-lactamase ratio, 5 h; at 38 µM (top of the series). In a few lines:
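Jurkat cells carrying an NFAT-driven β-lactamase reporter and co-transfected muscarinic M1 receptor were treated with compound plus carbachol (1 uM final, an EC50 level) for 5 h at 37 °C. CCF4 loading followed for 1 h at RT; 460/530 nm ratio gave %activity.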

Experiment [3] in a line: Stat Signaling Pathway (AID 446; active means well fitted curve in either direction with a large enough effect, not every such curve was filed as active;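 further: ME-180 cervical cancer cells given 40 pM IL-6 alongside compound; SIE-controlled beta-lactamase reporter measured as 460/530 nm FRET emission ratio; on the % scale 0 is the no-effect control and ±100 the full control effect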). The conditions noted are these: ME-180 (cervical carcinoma) SIE beta-lactamase reporter, IL-6 stimulated, 5 h; at 38 µM (top of the series). The method, boiled down: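 Overnight-plated ME-180 cells bearing a STAT Inducible Element beta-lactamase reporter; 5 h co-exposure to compound and 40 pM IL-6; values normalized to 300 pM IL-6 and 125 nM JAK inhibitor controls.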

In experiment [4] the target is Glucocorticoid receptor (Homo sapiens) (UniProt P04150). As to the kind of experiment: GR-GFP Redistribution (AID 450;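 active means compounds whose dose series gives a full or clear partial fitted curve of increased nuclear translocation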; further: potency means the concentration at half of the fitted maximal effect). Conditions: U2OS GR-GFP nuclear translocation, laser cytometry, 2 h.
Experiment [5] shares this target. In words: GR-EFC Redistribution (AID 451; calls by dose curve; further: potency means the concentration at half of the fitted maximal effect). Conditions: CHO-K1 GR-EFC translocation, beta-gal luminescence, 2 h. The method, boiled down:
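CHO-K1 cells stably expressing nuclear-localized β-gal enzyme acceptor and GR fused C-terminally to the enzyme donor fragment; ligand-driven nuclear translocation restores β-gal by complementation. Compounds titrated up to 46 uM final, 2 h at 37 °C; luminescence read.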

In experiment [6] the target is Mitogen-activated protein kinase 10 (Mus musculus) (UniProt Q61831). In words: JNK3 AlphaScreen Assay (AID 530; active means well fitted curve in either direction with a large enough effect, not every such curve was filed as active;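 further: kinase came from lysate of stimulated human HepG2 cells; potency means the concentration at half of the fitted maximal effect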). In a few lines: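 Biotinylated GST-cJun(1-79) served as substrate for JNK3 in HepG2 lysates stimulated with IL-1beta and TNF-alpha. ATP was 10 uM final, pH 7.6. Ser73 phosphorylation was quantified by AlphaScreen (680 nm excitation).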
The target in experiment [7] is Cytochrome P450 3A4 (Homo sapiens) (UniProt P08684). As to the kind of experiment: qHTS Assay for Inhibitors and Substrates of Cytochrome P450 3A4 (AID 884). Further: potency means the concentration at half of the fitted maximal effect; nearly all actives have a fitted effect of over 50% in size. In a few lines: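 Luminescent readout of luciferin produced by CYP3A4 (20 nM) dealkylation of Luciferin-PPXE, 25 uM (its KM). NADPH-driven reaction ran 60 min at RT after 10 min compound preincubation; data scaled to 57 uM ketoconazole as 100% inhibition.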

Experiment [8] shares this target. In words: qHTS Assay for Activators of Cytochrome P450 3A4 (AID 885). Further: nearly all actives have a fitted effect of over 65% in size. In a few lines: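 Using 20nM recombinant human CYP3A4 in potassium phosphate (200mM), substrate Luciferin-PPXE at 25uM, luminescent luciferin detection followed a 60-min RT NADPH reaction; data scaled to 57 uM ketoconazole.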
On the technique in general: In qHTS, concentration-response curves come from the screen itself.

Experiment [9] has as its target Cytochrome P450 2D6 (Homo sapiens) (UniProt P10635). As to the kind of experiment: qHTS Assay for Inhibitors and Substrates of Cytochrome P450 2D6 (AID 891). Further: potency means the concentration at half of the fitted maximal effect; nearly all actives have a fitted effect of over 60% in size. The method, boiled down:
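Luminescent read-out of luciferin formed by 5 nM human CYP2D6 demethylating 30 uM Luciferin-ME EGE (Km level) over 60 min at room temperature after NADPH regeneration addition. Data normalized to full inhibition by 1.43 uM quinidine.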

Experiment [10] has as its target Cytochrome P450 2C19 (Homo sapiens) (UniProt P33261). As to the kind of experiment: qHTS Assay for Inhibitors and Substrates of Cytochrome P450 2C19 (AID 899). Further: potency means the concentration at half of the fitted maximal effect; nearly all actives have a fitted effect of over 60% in size. In a few lines: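 In 50mM KPO4, the reaction held 5nM enzyme and KM-level (10uM) Luciferin-H EGE; it ran 60 min at 37C after NADPH regeneration and a 10 min compound preincubation. Luminescence values were scaled to 57uM ketoconazole as complete inhibition.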

Experiment [11] deals with Muscarinic acetylcholine receptor M1 (Rattus norvegicus) (UniProt P08482). In words: qHTS Assay for Antagonists of Acetylcholine Muscarinic M1 Receptor: Measurement of IP-One Response (AID 944). Further: nearly all actives have a fitted effect of over 75% in size. The method, boiled down: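 Read-out: HTRF competition between d2-IP1 and Eu-cryptate anti-IP1 antibody, emission 620 and 665 nm. Stimulus was carbachol, EC80 (200 nM), for 30 min in M1-CHO cells (rat receptor), after 10 min compound pre-treatment.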

Experiment [12] concerns the target Pyruvate kinase PKM (Homo sapiens) (UniProt P14618). In words: qHTS Assay for Activators of Human Muscle Pyruvate Kinase (AID 954; active means well fitted curve in the direction sought with a large enough effect, not every such curve was filed as active;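 further: 0% = uninhibited enzyme and -100% = no enzyme or full thiadiazolimine inhibition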). In a few lines: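 Screening used highly purified human pyruvate kinase M2 under submaximal activity, with PEP at its Km and ADP below Km. After an hour at room temperature, ATP was read by luciferase luminescence.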
Experiment [13] shares this target. In words: qHTS Assay for Inhibitors of Human Muscle Pyruvate Kinase (AID 958). Conditions: purified human PKM enzyme activity. The method, boiled down:
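Compound pinned into substrate mix (0.5 mM PEP, 0.1 mM ADP), then 0.1 nM PKM2 added; 1 h, RT. Stop/detection luciferase reagent added, luminescence read. Normalized to no-inhibition and no-enzyme or reference-inhibitor controls.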

The target in experiment [14] is Pyruvate kinase (Leishmania mexicana) (UniProt Q27686). In words: qHTS Validation Assay for Activators of Leishmania Mexicana Pyruvate Kinase (AID 959). The method, boiled down:
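Eight-point qHTS titrations in triplicate, data normalized to DMSO neutral control. Reaction: 0.2 nM LmPYK E451W mutant, 0.5 mM PEP, 0.1 mM ADP, 7 mM MgCl2, pH 7.2, one hour at room temperature; luminescent ATP detection.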

For experiment [15], the target named is Alpha-galactosidase A (Homo sapiens) (UniProt P06280). In words: Counterscreen for Glucocerebrosidase Inhibitors: qHTS Assay for Human alpha-Galactosidase at pH 4.5 (AID 992). Further: 0% is about no effect. The method, boiled down: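 Each compound is preincubated briefly with 2 nM enzyme before substrate addition (80 uM); plates then sit 20 min at ambient temperature, are quenched with 1M NaOH/1M glycine, and read fluorometrically.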
(In general: A counterscreen serves to expose hits that act by an unwanted route or on another target.)

Experiment [16] deals with alpha-glucosidase (Oryza sativa, rice) (UniProt Q653V4). As to the kind of experiment: Counterscreen for Glucocerebrosidase Inhibitors: qHTS Assay for Rice alpha-Glucosidase at pH 5.0 (AID 997).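 Further: 0% = full activity with enzyme and -100% = basal without enzyme.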 In a few lines: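 Endpoint fluorogenic assay at pH 5.0: compounds (0.7 nM to 77 uM) titrated against 4 nM rice enzyme and 400 uM 4-MU-alpha-glucoside for 20 min at room temperature; NaOH/glycine stop, read ex 365/em 440 nm, Hill-fitted AC50.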

Experiment [17] deals with DNA repair nuclease/redox regulator APEX1 (Homo sapiens) (UniProt P27695). As to the kind of experiment: qHTS Validation Assay for Inhibitors of the Human Apurinic/apyrimidinic Endonuclease 1 (APE1) (AID 1705;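 further: TAMRA fluorescence gain over two minutes as APE1 cuts a quenched THF abasic duplex; on the % scale 0 is the no-effect control and ±100 the full control effect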). The method, boiled down:
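Activity read as rising fluorescence (598 nm emission, 525 nm excitation) from incision of a TAMRA/BHQ-2 duplex carrying a THF abasic site (50 nM). Compound and enzyme sat 15 min at RT before substrate start; signal change between first and third 60-s reads.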

Experiment [18] can be described thus: qHTS for differential inhibitors of proliferation of Plasmodium falciparum line 7G8 (AID 1815).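 Further: potency means the concentration at half of the fitted maximal effect; parasite growth measured after three days of incubation.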
Experiment [19] in a line: qHTS for differential inhibitors of proliferation of Plasmodium falciparum line GB4 (AID 1816).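 Further: potency means the concentration at half of the fitted maximal effect; parasite growth measured after 72 h incubation.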 The conditions noted are these: Potency: Plasmodium falciparum GB4 proliferation inhibition.

The structures appear in SMILES notation. “And” between values parts separate entries of the source, which are not always exact repeats. Equal entries are not always repeated. A number with no mark means an inactive call. Records with an inconclusive call do not appear. The source made the active and inactive calls. Unless noted, the call rests on the fitted dose curve; in most records, active means well fitted curve in the direction sought with a large enough effect; inconclusive means small, poorly fitted or top-dose-only effect, or another doubt; inactive means no such curve, though single readings can be large; an effect the other way counts as inactive or inconclusive. Some results are limits rather than exact numbers.

Sequence of Glucocorticoid receptor (Homo sapiens) (P04150 whole entry, looked up): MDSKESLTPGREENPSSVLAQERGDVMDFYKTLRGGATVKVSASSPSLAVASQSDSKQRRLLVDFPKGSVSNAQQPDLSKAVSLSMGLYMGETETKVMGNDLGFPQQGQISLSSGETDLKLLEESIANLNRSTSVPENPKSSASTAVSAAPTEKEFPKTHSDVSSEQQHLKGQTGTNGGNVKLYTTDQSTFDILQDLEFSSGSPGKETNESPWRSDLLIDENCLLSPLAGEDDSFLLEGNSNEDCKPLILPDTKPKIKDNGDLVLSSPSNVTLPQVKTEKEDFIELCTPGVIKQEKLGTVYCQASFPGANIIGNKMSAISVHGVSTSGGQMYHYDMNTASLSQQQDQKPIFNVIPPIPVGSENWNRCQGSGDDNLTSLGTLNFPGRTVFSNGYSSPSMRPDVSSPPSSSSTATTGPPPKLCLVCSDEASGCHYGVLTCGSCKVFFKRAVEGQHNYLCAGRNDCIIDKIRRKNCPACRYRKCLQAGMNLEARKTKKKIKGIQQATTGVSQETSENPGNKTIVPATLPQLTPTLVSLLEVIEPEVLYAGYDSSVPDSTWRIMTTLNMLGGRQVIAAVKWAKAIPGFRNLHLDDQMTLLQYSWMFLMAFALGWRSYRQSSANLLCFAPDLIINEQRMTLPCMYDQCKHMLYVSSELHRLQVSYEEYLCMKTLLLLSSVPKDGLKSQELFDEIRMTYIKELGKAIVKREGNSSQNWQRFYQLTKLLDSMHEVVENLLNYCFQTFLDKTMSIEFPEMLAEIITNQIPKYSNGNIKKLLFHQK
Sequence of Pyruvate kinase PKM (Homo sapiens) (P14618 whole entry, looked up): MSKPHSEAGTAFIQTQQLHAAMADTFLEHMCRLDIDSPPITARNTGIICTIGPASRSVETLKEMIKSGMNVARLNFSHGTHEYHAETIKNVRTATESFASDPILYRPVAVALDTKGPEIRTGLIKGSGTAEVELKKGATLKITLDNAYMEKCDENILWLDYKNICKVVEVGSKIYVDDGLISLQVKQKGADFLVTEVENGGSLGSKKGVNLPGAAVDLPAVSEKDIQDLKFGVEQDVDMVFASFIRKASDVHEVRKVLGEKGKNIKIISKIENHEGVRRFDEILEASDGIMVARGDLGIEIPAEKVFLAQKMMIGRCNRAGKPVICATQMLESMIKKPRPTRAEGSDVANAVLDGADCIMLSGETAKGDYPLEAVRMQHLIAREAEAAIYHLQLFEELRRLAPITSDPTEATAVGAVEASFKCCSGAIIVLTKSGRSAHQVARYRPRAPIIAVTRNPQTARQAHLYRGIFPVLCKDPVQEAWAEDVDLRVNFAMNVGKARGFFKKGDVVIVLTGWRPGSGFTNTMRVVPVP
Sequence of Cytochrome P450 3A4 (Homo sapiens) (P08684 whole entry, looked up): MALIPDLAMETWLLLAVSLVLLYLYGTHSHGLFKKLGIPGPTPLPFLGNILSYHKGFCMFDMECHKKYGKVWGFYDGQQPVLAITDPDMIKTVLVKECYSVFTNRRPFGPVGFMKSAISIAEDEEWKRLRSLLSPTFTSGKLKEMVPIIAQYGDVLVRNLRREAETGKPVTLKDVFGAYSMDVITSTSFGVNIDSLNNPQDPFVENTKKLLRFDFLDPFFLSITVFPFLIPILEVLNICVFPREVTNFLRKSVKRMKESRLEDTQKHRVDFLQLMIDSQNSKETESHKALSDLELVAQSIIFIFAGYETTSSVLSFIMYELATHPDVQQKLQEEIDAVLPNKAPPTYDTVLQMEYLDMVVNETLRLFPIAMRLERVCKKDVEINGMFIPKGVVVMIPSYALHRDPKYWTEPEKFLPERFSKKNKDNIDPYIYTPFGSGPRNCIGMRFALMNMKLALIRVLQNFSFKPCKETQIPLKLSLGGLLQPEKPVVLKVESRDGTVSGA
Sequence of Cytochrome P450 1A2 (Homo sapiens) (P05177 whole entry, looked up): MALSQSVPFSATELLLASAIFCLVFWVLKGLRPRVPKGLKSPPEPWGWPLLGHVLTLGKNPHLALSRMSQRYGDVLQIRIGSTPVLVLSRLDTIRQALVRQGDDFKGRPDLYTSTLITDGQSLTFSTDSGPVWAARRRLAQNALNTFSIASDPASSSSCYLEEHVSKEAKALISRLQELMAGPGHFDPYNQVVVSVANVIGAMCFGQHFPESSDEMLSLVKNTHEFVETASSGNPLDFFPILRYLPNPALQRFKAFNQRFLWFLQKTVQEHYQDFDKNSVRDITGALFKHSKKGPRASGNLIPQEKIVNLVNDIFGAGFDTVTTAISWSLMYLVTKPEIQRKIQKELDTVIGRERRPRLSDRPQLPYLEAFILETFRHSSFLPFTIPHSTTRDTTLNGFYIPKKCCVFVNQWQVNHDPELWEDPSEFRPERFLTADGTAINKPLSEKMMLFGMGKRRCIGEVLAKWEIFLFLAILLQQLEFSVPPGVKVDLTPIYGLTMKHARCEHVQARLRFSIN
Sequence of Cytochrome P450 2C19 (Homo sapiens) (P33261 whole entry, looked up): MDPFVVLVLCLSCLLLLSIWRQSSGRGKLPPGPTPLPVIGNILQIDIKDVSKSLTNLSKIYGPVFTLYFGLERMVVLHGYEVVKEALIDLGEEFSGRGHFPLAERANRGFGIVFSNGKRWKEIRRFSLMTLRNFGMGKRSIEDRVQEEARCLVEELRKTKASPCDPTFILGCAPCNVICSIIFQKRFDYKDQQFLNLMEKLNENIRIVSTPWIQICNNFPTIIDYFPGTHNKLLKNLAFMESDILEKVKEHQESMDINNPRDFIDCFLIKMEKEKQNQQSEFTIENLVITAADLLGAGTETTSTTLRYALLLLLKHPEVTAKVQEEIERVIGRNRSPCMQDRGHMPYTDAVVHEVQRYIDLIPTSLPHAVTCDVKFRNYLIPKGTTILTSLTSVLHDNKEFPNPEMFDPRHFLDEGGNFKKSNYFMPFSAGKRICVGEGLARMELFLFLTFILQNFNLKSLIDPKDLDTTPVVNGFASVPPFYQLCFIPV
Sequence of Muscarinic acetylcholine receptor M1 (Rattus norvegicus) (P08482 whole entry, looked up): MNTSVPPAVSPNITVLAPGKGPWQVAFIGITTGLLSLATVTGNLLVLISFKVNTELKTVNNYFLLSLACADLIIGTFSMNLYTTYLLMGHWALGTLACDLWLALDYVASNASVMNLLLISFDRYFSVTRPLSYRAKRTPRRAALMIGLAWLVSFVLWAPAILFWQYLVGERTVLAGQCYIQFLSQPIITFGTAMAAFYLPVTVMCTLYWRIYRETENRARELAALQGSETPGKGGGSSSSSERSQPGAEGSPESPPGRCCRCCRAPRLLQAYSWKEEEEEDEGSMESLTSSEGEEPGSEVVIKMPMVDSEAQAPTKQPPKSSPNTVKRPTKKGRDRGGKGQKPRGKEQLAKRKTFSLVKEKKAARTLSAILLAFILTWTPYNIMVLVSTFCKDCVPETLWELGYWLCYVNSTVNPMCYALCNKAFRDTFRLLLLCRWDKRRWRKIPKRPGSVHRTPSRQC
Sequence of Cytochrome P450 2D6 (Homo sapiens) (P10635 whole entry, looked up): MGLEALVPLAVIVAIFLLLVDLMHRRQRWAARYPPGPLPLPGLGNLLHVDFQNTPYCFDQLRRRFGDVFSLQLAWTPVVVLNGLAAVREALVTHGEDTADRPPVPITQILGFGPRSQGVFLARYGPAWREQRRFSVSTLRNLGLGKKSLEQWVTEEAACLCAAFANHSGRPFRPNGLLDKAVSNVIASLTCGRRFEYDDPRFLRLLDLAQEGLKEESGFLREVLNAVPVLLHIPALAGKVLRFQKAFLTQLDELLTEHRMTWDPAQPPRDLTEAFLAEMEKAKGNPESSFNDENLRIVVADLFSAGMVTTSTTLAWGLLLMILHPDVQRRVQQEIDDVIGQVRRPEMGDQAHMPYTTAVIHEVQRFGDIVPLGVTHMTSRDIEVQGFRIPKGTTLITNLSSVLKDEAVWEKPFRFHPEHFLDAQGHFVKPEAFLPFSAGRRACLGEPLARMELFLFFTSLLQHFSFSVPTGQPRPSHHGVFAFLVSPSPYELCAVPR
Sequence of Alpha-galactosidase A (Homo sapiens) (P06280 whole entry, looked up): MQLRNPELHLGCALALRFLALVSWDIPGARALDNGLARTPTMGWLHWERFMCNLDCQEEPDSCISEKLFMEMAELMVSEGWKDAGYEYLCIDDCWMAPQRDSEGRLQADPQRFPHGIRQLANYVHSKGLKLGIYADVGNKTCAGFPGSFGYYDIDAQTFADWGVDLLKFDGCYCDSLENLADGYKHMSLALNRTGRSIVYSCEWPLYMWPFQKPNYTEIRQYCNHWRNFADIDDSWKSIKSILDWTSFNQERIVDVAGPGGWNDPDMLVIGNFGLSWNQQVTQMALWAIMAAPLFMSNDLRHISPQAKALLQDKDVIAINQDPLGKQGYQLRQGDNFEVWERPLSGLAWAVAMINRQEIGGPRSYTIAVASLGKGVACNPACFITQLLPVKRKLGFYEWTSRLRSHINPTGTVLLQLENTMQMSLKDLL
Sequence of DNA repair nuclease/redox regulator APEX1 (Homo sapiens) (P27695 whole entry, looked up): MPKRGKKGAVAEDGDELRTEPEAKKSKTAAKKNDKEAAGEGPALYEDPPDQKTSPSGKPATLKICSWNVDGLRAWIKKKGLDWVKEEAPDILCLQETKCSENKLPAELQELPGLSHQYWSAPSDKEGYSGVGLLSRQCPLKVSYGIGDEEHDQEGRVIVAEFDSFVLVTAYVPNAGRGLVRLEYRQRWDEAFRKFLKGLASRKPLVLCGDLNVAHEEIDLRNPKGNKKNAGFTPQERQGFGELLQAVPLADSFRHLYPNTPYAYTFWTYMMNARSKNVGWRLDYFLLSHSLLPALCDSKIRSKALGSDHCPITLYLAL

Take `O=Nc1c(-c2c(O)[nH]c3ccccc23)[nH]c2ccccc12`: the Potency in experiment [1] was 200 nM (active) and 31.6 nM (active); in experiment [4] it was over 46 µM; in experiment [5], over 46 µM; in experiment [6] it was 3.16 µM (active); in experiment [7] it was 7.94 µM (active); in [9], 31.6 µM (active). Besides, the Potency was 6.31 µM (active) in experiment [10], 12.6 µM (active) in experiment [13], 1.26 µM (active) in experiment [18] and 0.708 µM (active) in experiment [19]. Also, the activity change, negative = inhibition in experiment [2] is -23.6%. In addition, the activity, negative = inhibition in experiment [3] was -75% (active). In addition, the Potency result in experiment [8], in experiment [11], in experiment [14] and in experiment [17] was “inactive” in each case. Besides, the compound was called inactive in experiment [12], in [15] and in experiment [16].
